# Experimental data as given in PubChem BioAssay (Tox21).
# Inconclusive results are not listed. A call without a number means that no potency is given here. A structure can be active in one record and inactive in another. Active and inactive are the calls of the source. Calls follow the shape of the full dose curve.
# Experiments:
# [1] = biological target: Acetylcholinesterase (Homo sapiens) (UniProt P22303); experiment: Acetylcholinesterase (AChE) small molecule antagonists: colormetric cell-based qHTS assay (AID 1347395); also: nearly all actives have a fitted effect of over 30% in size; also: potency is read from the fitted curve at half-maximal effect
# Sequence of Acetylcholinesterase (Homo sapiens) (P22303 whole entry, looked up): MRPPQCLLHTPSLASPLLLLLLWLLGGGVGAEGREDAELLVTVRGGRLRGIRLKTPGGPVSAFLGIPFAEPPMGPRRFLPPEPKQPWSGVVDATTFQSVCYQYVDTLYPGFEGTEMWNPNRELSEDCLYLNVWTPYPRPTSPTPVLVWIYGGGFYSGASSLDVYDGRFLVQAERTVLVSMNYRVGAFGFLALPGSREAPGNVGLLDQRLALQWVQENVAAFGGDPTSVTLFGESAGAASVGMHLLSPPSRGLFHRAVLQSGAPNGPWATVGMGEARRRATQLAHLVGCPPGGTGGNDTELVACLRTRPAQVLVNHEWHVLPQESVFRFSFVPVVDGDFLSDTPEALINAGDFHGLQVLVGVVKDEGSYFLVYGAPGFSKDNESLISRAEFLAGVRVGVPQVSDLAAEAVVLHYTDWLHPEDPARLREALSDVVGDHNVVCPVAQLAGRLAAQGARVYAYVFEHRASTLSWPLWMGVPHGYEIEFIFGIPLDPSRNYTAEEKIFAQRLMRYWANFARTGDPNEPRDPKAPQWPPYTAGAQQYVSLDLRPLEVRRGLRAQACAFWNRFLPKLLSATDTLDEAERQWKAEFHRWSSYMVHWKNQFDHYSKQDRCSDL
# How it was run: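 AChE inhibition read colorimetrically via DTNB–thiocholine in SH-SY5Y cells. Compound 30 min, substrate 90 min, both 37 C.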
# [2] = biological target: Acetylcholinesterase (Homo sapiens) (UniProt P22303); experiment: Acetylcholinesterase (AChE) small molecule antagonists: enzyme-based qHTS assay (AID 1347397); conditions: Potency: AChE enzyme activity inhibition; outcome: AChE enzyme activity inhibition; also: nearly all actives have a fitted effect of over 55% in size
# How it was run: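 Colorimetric DTNB read-out of thiocholine released from acetylthiocholine by recombinant human AChE (50 mU/mL as dispensed). Compounds were preincubated 30 min at RT before substrate/DTNB addition, with a 10 min RT reaction.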
# [3] = biological target: Acetylcholinesterase (Homo sapiens) (UniProt P22303); experiment: Acetylcholinesterase (AChE) small molecule antagonists: fluorescence cell-based qHTS assay (AID 1347398); conditions: Potency: AChE activity; outcome: AChE activity; also: nearly all actives have a fitted effect of over 50% in size; also: potency is read from the fitted curve at half-maximal effect
# How it was run: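 SH-SY5Y, 2,000 cells/well, attached overnight; cmpd 30 min 37 C; acetylthiocholine/Thiolite Green cocktail 40 min RT; fluorescence Ex/Em 490/520 nm.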
# [4] = biological target: Acetylcholinesterase (Homo sapiens) (UniProt P22303); experiment: Acetylcholinesterase (AChE) small molecule antagonists: enzyme-based qHTS assay with human liver microsomes (AID 1347399); conditions: Potency: qHTS inhibition; outcome: qHTS inhibition; also: nearly all actives have a fitted effect of over 60% in size
# How it was run: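 Recombinant human AChE (50 mU/mL in the enzyme mix) and human liver microsomes (0.25 mg/mL final) were preincubated with compound and NADPH (0.25 mg/mL final) for 30 min at 37 C. Acetylthiocholine/DTNB was then added; thiocholine was read colorimetrically after 10 min at room temperature.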
SMILES,Potency [1],Potency [2],Potency [3],Potency [4],"activity, negative = inhibition [1]","activity change, negative = inhibition [2]","activity change, negative = inhibition [3]","activity change, negative = inhibition [4]"
[O-]/[N+](=N\O)c1ccccc1,inactive,inactive,inactive,inactive,–,–,–,–
O=C(Oc1ccccc1)c1ccc2ccccc2c1O,inactive,inactive,inactive,inactive,–,–,–,–
CC(=O)CCc1ccccc1,inactive,inactive,inactive,inactive,–,–,–,–
C=C(C)C(=O)OCCOP(=O)(O)O,inactive,inactive,inactive,inactive,–,–,–,–
CCOc1ccc(NC(C)=O)cc1N,inactive,inactive,inactive,inactive,–,–,–,–
CCOC(=O)O[C@]1(C(=O)OCCl)CC[C@H]2[C@@H]3CCC4=CC(=O)C=C[C@]4(C)[C@H]3[C@@H](O)C[C@@]21C,inactive,inactive,inactive,inactive,–,–,–,–
C[C@]12CCC(=O)C=C1CC[C@@H]1[C@@H]2CC[C@@]2(C)[C@H]1CC[C@]2(O)C(=O)CO,inactive,inactive,inactive,inactive,–,–,–,–
N[C@@H](CCC(=O)Nc1ccc([N+](=O)[O-])cc1)C(=O)O,inactive,inactive,inactive,inactive,–,–,–,–
NC(=O)c1ccccc1N,inactive,inactive,inactive,inactive,–,–,–,–
CCOC(=O)C1=NN(c2ccccc2)C(=O)C1,inactive,inactive,inactive,inactive,–,–,–,–
O=C(O)CN(CCOCCOCCN(CC(=O)O)CC(=O)O)CC(=O)O,–,–,–,–,-1.41% [at 0.435 µM] (inactive),-0.554% [at 0.435 µM] (inactive),2.07% [at 0.439 µM] (inactive),-0.252% [at 0.435 µM] (inactive)
CC1=C(C)S(=O)(=O)CCS1(=O)=O,inactive,inactive,inactive,inactive,–,–,–,–
NS(=O)(=O)c1cc2c(cc1Cl)NC=NS2(=O)=O,inactive,inactive,inactive,inactive,–,–,–,–
O=S(=O)(O)C(F)(F)F,inactive,inactive,inactive,inactive,–,–,–,–
Cc1cccc(OCC(O)CNC(C)(C)C)c1C (stereo not given),inactive,inactive,inactive,inactive,–,–,–,–
O=C1c2cccc(O)c2C(=O)c2c(O)cccc21,inactive,inactive,inactive,inactive,–,–,–,–
CCCCCCCCN,inactive,inactive,inactive,inactive,–,–,–,–
ICCc1ccccc1,inactive,inactive,inactive,inactive,–,–,–,–
Cc1cccc(C)c1OCC(=O)N[C@@H](Cc1ccccc1)[C@@H](O)C[C@H](Cc1ccccc1)NC(=O)[C@H](C(C)C)N1CCCNC1=O,inactive,inactive,inactive,inactive,–,–,–,–
CCCCCC1CCCC(=O)O1 (stereo not given),inactive,inactive,inactive,inactive,–,–,–,–

SMILES,Potency [1],Potency [2],Potency [3],Potency [4],"activity, negative = inhibition [1]","activity change, negative = inhibition [2]","activity change, negative = inhibition [3]","activity change, negative = inhibition [4]"
CCCCOC(=O)C(=O)OCCCC,inactive,inactive,inactive,inactive,–,–,–,–
C[C@H](NC(CCc1ccccc1)C(=O)O)C(=O)N1CCC[C@H]1C(=O)O (stereo not given in full),inactive,inactive,inactive,inactive,–,–,–,–
CCS(=O)(=O)CCn1c([N+](=O)[O-])cnc1C,inactive,inactive,inactive,inactive,–,–,–,–
CCCCCCCC/C=C\CCCCCCCC(=O)OCCOC(=O)CCCCCCC/C=C\CCCCCCCC,inactive,inactive,inactive,inactive,–,–,–,–
CCOc1ccc(OCC)c(Cl)c1,inactive,inactive,inactive,inactive,–,–,–,–
CCCCCCCCCCCCCCCCC,inactive,inactive,inactive,inactive,–,–,–,–
Cc1ccc(Cl)c(N)c1Cl,inactive,inactive,inactive,inactive,–,–,–,–
CCCCCCCCCC(=O)OCC,inactive,inactive,inactive,inactive,–,–,–,–
O=C(O)Cc1ccccc1Oc1ccc(Cl)cc1Cl,inactive,inactive,inactive,inactive,–,–,–,–
CC/C=C\CCO,inactive,inactive,inactive,inactive,–,–,–,–
NCCCCCCN,inactive,inactive,inactive,inactive,–,–,–,–
CC(=O)CC/C=C(\C)CCC=C(C)C,inactive,inactive,inactive,inactive,–,–,–,–
Cc1cc(Nc2ccc(O)cc2)ccc1N,inactive,inactive,inactive,inactive,–,–,–,–
CC(C)Oc1ccc2c(=O)c(-c3ccccc3)coc2c1,inactive,inactive,inactive,inactive,–,–,–,–
CCC(C)(C)C1CCCCC1OC(C)=O (stereo not given),inactive,inactive,inactive,inactive,–,–,–,–
Cn1ccc2cc3c(cc21)CCN3C(=O)Nc1cccnc1,–,–,–,–,-3.7% [at 23.6 µM] (inactive),-19.7% [at 23.6 µM] (inactive),-28.9% [at 23.8 µM] (inactive),2.86% [at 23.6 µM] (inactive)
C=CCc1cc(OC)c(O)c(C(=O)NCCO)c1,inactive,inactive,inactive,inactive,–,–,–,–
O=C(O)c1ccc(S(=O)(=O)N(Cl)Cl)cc1,inactive,inactive,inactive,inactive,–,–,–,–
OCCN1CCN(CCO)CC1,inactive,inactive,inactive,inactive,–,–,–,–
CC(C)(C)CC(C)(C)c1ccc(O)c(-n2nc3ccccc3n2)c1,inactive,inactive,inactive,inactive,–,–,–,–

SMILES,Potency [1],Potency [2],Potency [3],Potency [4],"activity, negative = inhibition [1]","activity change, negative = inhibition [2]","activity change, negative = inhibition [3]","activity change, negative = inhibition [4]"
Clc1ccc(C(c2ccccc2Cl)C(Cl)Cl)cc1 (stereo not given),inactive,inactive,inactive,inactive,–,–,–,–
CCN(CC)CC(=O)Nc1c(C)cccc1C(=O)OC,inactive,inactive,inactive,inactive,–,–,–,–
Clc1nc(C(Cl)(Cl)Cl)c(Cl)c(Cl)c1Cl,inactive,inactive,inactive,inactive,–,–,–,–
C[C@@H]1C[C@H]2[C@@H]3CCC4=CC(=O)C=C[C@]4(C)[C@@]3(F)[C@@H](O)C[C@]2(C)[C@H]1C(=O)CO,inactive,inactive,inactive,inactive,–,–,–,–
COc1cc(C(=O)N2CCOCC2)cc(OC)c1OC,inactive,inactive,inactive,inactive,–,–,–,–
CCn1cc(C(=O)O)c(=O)c2cnc(N3CCCC3)nc21,–,–,–,–,2.45% [at 10.5 µM] (inactive),0.534% [at 10.5 µM] (inactive),15.4% [at 10.5 µM] (inactive),-1.77% [at 10.5 µM] (inactive)
COc1cc(C(=O)NS(=O)(=O)c2ccccc2C)ccc1Cc1cn(C)c2ccc(NC(=O)OC3CCCC3)cc12,inactive,inactive,inactive,inactive,–,–,–,–
C=CCOC(=O)CCCCCCCC,inactive,inactive,inactive,inactive,–,–,–,–
O=CN(CCO)CCO,inactive,inactive,inactive,inactive,–,–,–,–
CCCCCCOc1ccc(O)cc1,inactive,inactive,inactive,inactive,–,–,–,–
CCCCCCCCCCCCCCCCO,inactive,inactive,inactive,inactive,–,–,–,–
C=C(C)C(=O)OC(C)C,inactive,inactive,inactive,inactive,–,–,–,–
OCCCCCO,inactive,inactive,inactive,inactive,–,–,–,–
OC[C@H]1O[C@@H]2O[C@H]3[C@H](O)[C@@H](O)[C@@H](O[C@H]4[C@H](O)[C@@H](O)[C@@H](O[C@H]5[C@H](O)[C@@H](O)[C@@H](O[C@H]6[C@H](O)[C@@H](O)[C@@H](O[C@H]7[C@H](O)[C@@H](O)[C@@H](O[C@H]8[C@H](O)[C@@H](O)[C@@H](O[C@H]1[C@H](O)[C@H]2O)O[C@@H]8CO)O[C@@H]7CO)O[C@@H]6CO)O[C@@H]5CO)O[C@@H]4CO)O[C@@H]3CO,inactive,inactive,inactive,inactive,–,–,–,–
O=C(O)Cc1cn(-c2ccccc2)nc1-c1ccc(Cl)cc1,inactive,inactive,inactive,inactive,–,–,–,–
CCC(C)(C)C1CCC(OC)CC1 (stereo not given),inactive,inactive,inactive,inactive,–,–,–,–
CC12CCC(CC1)C(C)(C)O2,inactive,inactive,inactive,inactive,–,–,–,–
Nc1cc(Cl)c(N)c(Cl)c1,79 µM (active) and inactive,inactive,55.9 µM (active) and inactive,inactive,–,–,–,–
CCC(C)(C)C1CCC(O)CC1 (stereo not given),inactive,inactive,inactive,inactive,–,–,–,–
CC(C)C1=CC2=CC[C@@H]3[C@](C)(CCC[C@@]3(C)C(=O)O)[C@H]2CC1,inactive,inactive,inactive,inactive,–,–,–,–
